# Data taken from the supplement of paper PMC8728848.
# Shown is part of a subset that was picked to be rich in the strongest signals.
# Assays:
# Test in all cases: glycan array binding signal (z-score within array); higher = stronger binding
# Conditions in all cases: glycan notation: IUPAC condensed, linker removed
# [1] = target: GalNAc(b1-3)Gal
# Method in brief: (§1)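 Glycan array data came from 3228 arrays in the Consortium for Functional Glycomics database, and only arrays with an available protein sequence were kept. Glycan names were put into IUPAC-condensed notation, and columns mapping to the same glycan were averaged. The binding signal is a within-array Z-score, averaged across arrays of one protein sequence run at different concentrations or buffers and across linkers. A negative Z-score can be read as non-binding.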
# [2] = target: GalNAc(b1-3)GalNAc
# Method in brief: as §1
# [3] = target: GalNAc(b1-4)GlcNAc
# Method in brief: as §1
# [4] = target: GlcNAc(a1-4)Gal(b1-4)GlcNAc(b1-3)Gal(b1-4)Glc
# Method in brief: as §1
# [5] = target: GlcNAc(a1-4)Gal(b1-4)GlcNAc(b1-3)Gal(b1-4)GlcNAc(b1-3)Gal(b1-4)GlcNAc
# Method in brief: as §1
# [6] = target: GlcNAc(b1-2)Man(a1-3)[GlcNAc(b1-2)Man(a1-6)]Man(b1-4)GlcNAc(b1-4)GlcNAc
# Method in brief: as §1
# [7] = target: GlcNAc(b1-2)[GlcNAc(b1-6)]Man(a1-6)[GlcNAc(b1-4)][GlcNAc(b1-2)Man(a1-3)]Man(b1-4)GlcNAc(b1-4)GlcNAc
# Method in brief: as §1
# [8] = target: GlcNAc(b1-3)Gal(b1-4)GlcNAc
# Method in brief: as §1
# [9] = target: GlcNAc(b1-3)Gal(b1-4)GlcNAc(b1-3)Gal(b1-4)GlcNAc(b1-3)Gal(b1-4)GlcNAc(b1-2)[GlcNAc(b1-3)Gal(b1-4)GlcNAc(b1-3)Gal(b1-4)GlcNAc(b1-3)Gal(b1-4)GlcNAc(b1-6)]Man(a1-6)[GlcNAc(b1-3)Gal(b1-4)GlcNAc(b1-3)Gal(b1-4)GlcNAc(b1-3)Gal(b1-4)GlcNAc(b1-2)Man(a1-3)]Man(b1-4)GlcNAc(b1-4)[Fuc(a1-6)]GlcNAc
# Method in brief: as §1
# [10] = target: GlcNAc(b1-6)GalNAc
# Method in brief: as §1
# [11] = target: Kdn(a2-3)Gal(b1-4)[Fuc(a1-3)]GlcNAc
# Method in brief: as §1
# [12] = target: Neu5Ac(a2-3)Gal(b1-3)GalNAc
# Method in brief: as §1
# [13] = target: Neu5Ac(a2-3)Gal(b1-3)GlcNAc(b1-2)Man(a1-3)[GlcNAc(b1-4)][Neu5Ac(a2-3)Gal(b1-3)GlcNAc(b1-2)Man(a1-6)]Man(b1-4)GlcNAc(b1-4)GlcNAc
# Method in brief: as §1
# [14] = target: Neu5Ac(a2-3)Gal(b1-3)GlcNAc(b1-3)Gal(b1-4)GlcNAc
# Method in brief: as §1
# [15] = target: Neu5Ac(a2-3)Gal(b1-3)[Fuc(a1-4)]GlcNAc(b1-3)Gal(b1-3)[Fuc(a1-4)]GlcNAc
# Method in brief: as §1
# [16] = target: Neu5Ac(a2-3)Gal(b1-4)GlcNAc(b1-2)Man
# Method in brief: as §1
# [17] = target: Neu5Ac(a2-3)Gal(b1-4)GlcNAc(b1-2)Man(a1-3)[Neu5Ac(a2-6)Gal(b1-4)GlcNAc(b1-2)Man(a1-6)]Man(b1-4)GlcNAc(b1-4)GlcNAc
# Method in brief: as §1
# [18] = target: Neu5Ac(a2-3)Gal(b1-4)GlcNAc(b1-3)Gal(b1-4)GlcNAc(b1-3)Gal(b1-4)GlcNAc
# Method in brief: as §1
# [19] = target: Neu5Ac(a2-3)Gal(b1-4)[Fuc(a1-3)]GlcNAc(b1-3)Gal(b1-4)GlcNAc
# Method in brief: as §1
# [20] = target: Neu5Ac(a2-3)Gal(b1-4)[Fuc(a1-3)]GlcNAc(b1-3)Gal(b1-4)[Fuc(a1-3)]GlcNAc(b1-3)Gal(b1-4)[Fuc(a1-3)]GlcNAc
# Method in brief: as §1
# [21] = target: Neu5Ac(a2-3)[GalNAc(b1-4)]Gal(b1-4)GlcNAc(b1-3)GalNAc
# Method in brief: as §1
# [22] = target: Neu5Ac(a2-6)Gal(b1-4)GlcNAc(b1-2)Man(a1-3)[Neu5Ac(a2-6)Gal(b1-4)GlcNAc(b1-2)Man(a1-6)]Man(b1-4)GlcNAc(b1-4)GlcNAc
# Method in brief: as §1
# [23] = target: Neu5Ac(a2-6)Gal(b1-4)GlcNAc(b1-2)Man(a1-6)[GlcNAc(b1-2)Man(a1-3)]Man(b1-4)GlcNAc(b1-4)GlcNAc
# Method in brief: as §1
# [24] = target: Neu5Ac(a2-6)Gal(b1-4)GlcNAc(b1-3)Gal(b1-4)GlcNAc(b1-3)Gal(b1-4)GlcNAc(b1-2)Man(a1-3)[Neu5Ac(a2-6)Gal(b1-4)GlcNAc(b1-3)Gal(b1-4)GlcNAc(b1-3)Gal(b1-4)GlcNAc(b1-2)Man(a1-6)]GalNAc
# Method in brief: as §1
# [25] = target: Neu5Ac(a2-6)Gal(b1-4)GlcNAc(b1-6)[Gal(b1-3)]GalNAc
# Method in brief: as §1
# [26] = target: Neu5Ac(a2-8)Neu5Ac(a2-3)Gal(b1-3)GalNAc(b1-4)[Neu5Ac(a2-8)Neu5Ac(a2-3)]Gal(b1-4)Glc
# Method in brief: as §1
# [27] = target: Neu5Ac(a2-8)Neu5Ac(a2-3)[Gal(b1-3)GalNAc(b1-4)]Gal(b1-4)Glc
# Method in brief: as §1
# [28] = target: Neu5Ac(b2-6)GalNAc
# Method in brief: as §1
# [29] = target: Neu5Gc(a2-8)Neu5Gc(a2-6)Gal(b1-4)GlcNAc
# Method in brief: as §1
binder,measurement,setting,value
FimD (Bordetella pertussis) (protein) MPARVISFCGAALAVWAGLAVQPAMAVDPPVDCGRALGLHFWSSASLISDQTPDGTLIGKPVVGRSLLSKSCKVPDDIKEDLSDNHDGEPVDIVLELGSNYKIRPQSYGHPGIVVDLPFGSTEETGIAIYIDFGSSPMQKVGERQWLYPQKGEVLFDVLTINGDNAEVRYQAIKVGPLKRPRKLVLSQFPNLFTYKWVFMRGTSQERVLAQGTIDTDVATSTIDLKTCRYTSQTVSLPIIQRSALTGVGTTLGMTDFQMPFWCYGWPKVSVYMSATKTQTGVDGVALPATGQAAGMASGVGVQLINGKTQQPVKLGLQGKIALPEAQQTESATFSLPMKAQYYQTSTSTSAGKLSVTYAVTLNYD,glycan array binding signal (z-score),[1],0.008
same,glycan array binding signal (z-score),[2],-0.207
same,glycan array binding signal (z-score),[3],1.38
same,glycan array binding signal (z-score),[4],1.99
same,glycan array binding signal (z-score),[5],-0.238
same,glycan array binding signal (z-score),[6],0.004
same,glycan array binding signal (z-score),[7],-0.119
same,glycan array binding signal (z-score),[8],-0.296
same,glycan array binding signal (z-score),[9],1.29
same,glycan array binding signal (z-score),[10],-0.117
same,glycan array binding signal (z-score),[11],-0.279
same,glycan array binding signal (z-score),[12],0.041
same,glycan array binding signal (z-score),[13],-0.459
same,glycan array binding signal (z-score),[14],-0.268
same,glycan array binding signal (z-score),[15],-0.191
same,glycan array binding signal (z-score),[16],1.16
same,glycan array binding signal (z-score),[17],-0.107
same,glycan array binding signal (z-score),[18],0.504
same,glycan array binding signal (z-score),[19],0.96
same,glycan array binding signal (z-score),[20],-0.135
same,glycan array binding signal (z-score),[21],0.943
same,glycan array binding signal (z-score),[22],0.115
same,glycan array binding signal (z-score),[23],-0.065
same,glycan array binding signal (z-score),[24],1.34
same,glycan array binding signal (z-score),[25],-0.022
same,glycan array binding signal (z-score),[26],1.36
same,glycan array binding signal (z-score),[27],-0.095
same,glycan array binding signal (z-score),[28],-0.348
same,glycan array binding signal (z-score),[29],-0.611
